Experimental findings from PubChem BioAssay AID696 (Sanford-Burnham Center for Chemical Genomics, 2007) are described below.

Out of some 96,000 compounds screened, about 1,200 (1.2%) were called active. This is one part of a sample in which actives are shown more often than they occur. A number with no mark means an inactive call. No stated cut-off is given here; in the data, active means activation fold above about 2; inactive means the rest.

The target in this assay is Alkaline phosphatase, placental type (Homo sapiens) (UniProt P05187). Nature of the assay: activation of human placental alkaline phosphatase – biochemical, luminescence, HTS (AID 696). Conditions: purified PLAP enzyme, luminescent substrate read-out; at 20 µM; stronger effect = higher value.
Chain of Alkaline phosphatase, placental type (Homo sapiens) (P05187 whole entry, looked up): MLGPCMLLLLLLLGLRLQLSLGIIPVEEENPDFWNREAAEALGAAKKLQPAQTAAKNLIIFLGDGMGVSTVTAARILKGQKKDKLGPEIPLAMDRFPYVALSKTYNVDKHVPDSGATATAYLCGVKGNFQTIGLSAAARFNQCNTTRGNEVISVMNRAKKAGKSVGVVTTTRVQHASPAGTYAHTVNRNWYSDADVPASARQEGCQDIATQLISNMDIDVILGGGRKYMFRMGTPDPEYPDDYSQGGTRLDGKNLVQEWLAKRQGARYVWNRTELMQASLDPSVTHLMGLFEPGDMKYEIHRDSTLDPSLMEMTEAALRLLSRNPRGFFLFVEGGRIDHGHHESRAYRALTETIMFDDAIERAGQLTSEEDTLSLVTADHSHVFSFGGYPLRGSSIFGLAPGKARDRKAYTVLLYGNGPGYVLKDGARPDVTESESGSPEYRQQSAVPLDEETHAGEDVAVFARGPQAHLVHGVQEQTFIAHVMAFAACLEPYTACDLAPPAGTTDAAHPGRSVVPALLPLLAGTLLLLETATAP
As for `Cc1ccc(NC(=O)C(C)c2cccc(C(=O)c3ccccc3)c2)cc1` (stereo not given), the activation fold was 0.7.
`CCOC(=O)C1=C(CNC2CCCCC2)NC(=O)NC1c1cc(C)ccc1C` (stereo not given): the activation fold was 1.1.
The value for `CCNc1nc(N)nc(-c2cc(Cl)ccc2OC)n1` was 1; that for `O=C(Nc1ccccc1)c1cccnc1Nc1ccccc1` was 0.8; that for `CCOC(=O)c1c(NC(=O)CCl)sc(C(=O)N(CC)CC)c1C` was 1.7.
The value for `O=C(Nc1nnc(SCc2ccccc2)s1)c1ccco1` was 1.1; that for `CCn1c(Cc2cccs2)nnc1SCC(=O)c1ccc(C)cc1` was 1.5; that for `O=C(CN1C(=O)COc2ccccc21)Nc1ccc(F)cc1` was 2.5 (active).
Then `CCCC(=O)Nc1cc(OCC)c(NC(=O)NC2CCCCC2)cc1OCC`, with 0.9.
As for `CCOc1ccc(C(CCc2ccccc2)NC(=O)c2ccc(OC)c(OC)c2)cc1OCC` (stereo not given), the activation fold was 2.2 (active).
Then `CCc1ccccc1NC(=O)CSc1nnc([C@@H](NC(=O)OC(C)(C)C)C(C)C)o1`, with 1.4; and `Cc1cccc(NC(=S)Nc2ccc(Br)cc2)c1`, with 1.2.
Then `CCOC(=O)Cc1csc(NC(NC(=O)OCC)(C(F)(F)F)C(F)(F)F)n1`, with 0.9; and `c1ccc2c(c1)OCC(CNc1ncnc3nc[nH]c13)O2` (stereo not given), with 1.6; and `N#C/C(=C(\O)CCl)c1nnc2n1CCCCC2`, with 0.8.
Then `C=CCN(C(=O)Cn1ncc2c1-c1cc(C)ccc1OC2)c1ccccc1`, with 1.2; and `CC(C)NC(=O)c1ccc(Sc2ccccc2)c([N+](=O)[O-])c1`, with 1.2.
Consider `COc1ccc(C(=O)NCCc2ccc(S(N)(=O)=O)cc2)cc1OC`, for which the activation fold is 1.
The value for `Cc1[nH][nH]c(=O)c1C(c1ccc(-c2ccc(Cl)cc2)o1)c1c(C)[nH][nH]c1=O` was 2.2 (active); that for `COc1ccc(COC(=O)c2n[nH]c3ccccc23)cc1F` was 1.4.
Then `Cc1ccc(S(=O)(=O)C(C#N)c2nc3ccccc3nc2N2CCCC2)cc1C` (stereo not given), with 1.4; and `CC1CC(c2ccccc2)n2nc(NC(=O)c3cccs3)nc2N1` (stereo not given), with 2.1 (active).
Then `Cc1occc1C(=O)Nc1nnc(-c2ccncc2)s1`, with 1; and `CC(C)CNC(=S)NNC(=O)c1ccccc1OC(F)F`, with 1.6; and `O=c1cc(N2CCN(Cc3ccccc3)CC2)c(-c2ccccc2)n[nH]1`, with 1.
Turning to `Cc1c(C(=O)N2CCOCC2)[nH]c2ccc(OCc3ccccc3)cc12`, the activation fold was 2 (active).
The value for `CCn1c(C)nc2cc(C(=O)NNS(=O)(=O)c3ccc(C)cc3C)ccc21` was 1.
Then `CCOC(=O)c1nnn(-c2nonc2-n2cccc2)c1CN1CCC(C(=O)OCC)CC1`, with 1.2; and `CC(=O)NS(=O)(=O)c1ccc(NC(=S)NC(=O)C(C)(C)C)cc1`, with 1.1.
The value for `Oc1c(C(c2cccs2)N2CCN(c3ccc(F)cc3)CC2)sc2ncnn12` (stereo not given) was 2 (active); that for `CC(C)c1ccc(Nc2ncccc2C#N)cc1` was 0.9.
Regarding `COc1ccc(Cl)cc1NC(=O)CN(C)C(=O)CNC(=O)C12CC3CC(CC(C3)C1)C2`, the activation fold is 2 (active).
On to `CCOC(=O)c1c(NC(=O)c2cccs2)sc(C)c1C`, for which the activation fold was 1.1.
Regarding `Cc1cccc(NC(=O)CSc2nnc(-c3ccco3)o2)c1`, the activation fold is 2 (active).
Then `CC1CCN(C(NC(=O)c2ccco2)C(=O)c2ccccc2)CC1` (stereo not given), with 1.1; and `CC1CC(C)CN(C/C=C/c2ccccc2[N+](=O)[O-])C1` (stereo not given), with 1.2.
Regarding `CCOc1ccccc1N(CC(=O)NC1CCCCC1)C(=O)CCCC(=O)Nc1ccccn1`, the activation fold is 2 (active).
The value for `COc1ccc(C2=NOC3(CC(=O)N(c4ccc(C)cc4)C3=O)C2)cc1` (stereo not given) was 1.2; that for `COC(=O)C(C)n1cnc2c(nnn2-c2cccc(Cl)c2)c1=O` (stereo not given) was 0.9; that for `CCCCC(=O)N/N=C(\C)CC(=O)Nc1cc(Cl)ccc1OC` was 0.9.
Then `CC1=NN(C(=O)c2ccccc2Br)C(O)(c2cccnc2)C1` (stereo not given), with 1.4; and `Cn1c(=O)[nH]c(=O)c2c1nc(N(CCO)Cc1ccccc1)n2Cc1ccccc1Cl`, with 0.8; and `O=C(CN1CCSCC1)N/N=C/c1ccc(F)cc1F`, with 1.
The value for `CCOc1ccc2nc(N3CCCN(C(=O)Nc4ccccc4C)CC3)c(C#N)cc2c1` was 2 (active); that for `CCCCNc1ccc(C(=O)Nc2cccc(C)n2)cc1[N+](=O)[O-]` was 0.9; that for `Cc1ccc(C)c(N2CCN(S(=O)(=O)c3ccc4c(c3)oc(=O)n4C)CC2)c1` was 1.4.
Take `O=C(Nc1cccc2ccccc12)N1CCN(Cc2ccc3c(c2)OCO3)CC1`: the activation fold was 2.1 (active).
`CN(Cc1nc2ccccc2c(=O)[nH]1)Cc1cc(=O)oc2ccc3ccccc3c12`: the activation fold was 1.6.
`Cc1ccc(-n2nc(N)c3c(=O)oc(N(C)C)nc32)cc1`: the activation fold is 1.1.
The value for `Nc1nc(SCCOc2ccccc2)n[nH]1` was 2 (active); that for `O=C(CSc1ncn[nH]1)Nc1ccnc2ccccc12` was 1.9.
In the case of `N#Cc1cc([N+](=O)[O-])ccc1Oc1cccc(/C=N/NC(=O)c2ccc(Cl)cc2)c1`, the activation fold is 1.1.
On to `OC(COc1cccc(OCC(O)CN2CCCC2)c1)CN1CCCC1` (stereo not given), for which the activation fold was 1.2.
The value for `Cc1ccc(SC(=O)COc2ccc(C)c(C)c2)cc1` was 1.
Then `Cc1ccccc1C(OCC(O)CN1CCCCC1CCO)c1ccccc1` (stereo not given), with 2.1 (active); and `COc1ccc(C)cc1S(=O)(=O)NCCc1ccccc1`, with 0.8.
As to `O=C(CSCc1ccccc1)N1CCc2ccccc21`, the activation fold was 0.7.
The value for `CCCc1nnc(NC(=O)c2cccs2)s1` was 0.9.
The value for `Cc1ccc(NC(=O)N2CCC(O)(c3cccnc3)CC2)cc1` was 0.9.
Then `Cc1ccc2[nH]c(=O)c(CN(CCCN(C)C)C(=O)Nc3cccc(Cl)c3)cc2c1`, with 1.5.
For the compound `O=C(CNC(=O)c1ccccc1)NCC(=O)OCc1ccc(Cl)cc1`, the activation fold was 0.9.
Then `O=C(NCCN1C(=O)C2C3C=CC(C3)C2C1=O)Nc1ccccn1` (stereo not given), with 1.1; and `Cc1csc(OCC(=O)Nc2ccc(C)c(C)c2)n1`, with 1.2; and `COc1ccc(OC)c(NC(=O)CN2CCN(C(=O)c3ccco3)CC2)c1`, with 1.2.
For `C[C@H](NC(=O)OC(C)(C)C)c1nnc(SCC(=O)Nc2ccc(Br)cc2)o1`, the activation fold is 1.2.
For `COc1ccccc1NC1=NC(c2ccc(Cl)cc2)N=C(N)N1` (stereo not given), the activation fold is 2.2 (active).
The value for `COc1c(F)c(F)c(C(=O)O)c(Nc2ccccc2C)c1F` was 1; that for `CC(Oc1ccc2ccccc2c1)C(=O)NNC(=S)NC(=O)c1ccco1` (stereo not given) was 2.6 (active).
Then `COc1cc(NS(=O)(=O)c2ccc(N=Cc3c(C)[nH]n(-c4ccccc4)c3=O)cc2)nc(OC)n1`, with 1.5.
Then `CCN1CCC(=NNC(=O)c2ccc(C)c([N+](=O)[O-])c2)CC1`, with 1.3; and `O=S(=O)(NC1CCCCC1)c1ccc(F)c2ccccc12`, with 0.7; and `COc1ccccc1NC(=O)CN1CCN(S(=O)(=O)c2ccc(Br)cc2)CC1`, with 1.
For `O=C(COc1ccccc1)Nc1nonc1NC(=O)COc1ccccc1`, the activation fold was 0.9.
With `O=C1C2C3C=CC(C4CC34)C2C(=O)N1/N=C/c1ccc(-c2ccccc2[N+](=O)[O-])o1` (stereo not given), the activation fold is 0.9.
Then `CCCSc1nc2c(c(=O)[nH]c(=O)n2C)n1CCc1ccccc1`, with 0.9; and `CC1=NN(C(=O)Cc2ccc(C)cc2)C(O)(c2cccnc2)C1` (stereo not given), with 2.4 (active); and `CC(C)NC(=O)NC(=O)COC(=O)c1ccc(NC(=O)CC#N)cc1`, with 1.4.
The value for `COc1ccccc1C(=O)Nc1nc2nc(-c3ccccc3)cc(=O)n2[nH]1` was 1.1; that for `Cc1cc(C(=O)OC(C)C(=O)Nc2cccc(S(=O)(=O)N3CCOCC3)c2)c(C)o1` (stereo not given) was 1.7.
As for `O=C1C(Cl)=C(N2CCOCC2)C(=O)N1c1ccccc1`, the activation fold was 1.
Then `CCc1ccccc1NC(=O)CSc1nnc([C@@H](NC(=O)OC(C)(C)C)C(C)CC)o1` (stereo not given in full), with 2 (active); and `CCOc1cccc(C(=O)Nc2cnn(Cc3ccccc3)c2)c1`, with 0.7.
The value for `Cc1ccc(CNC(=O)C2CC(c3ccccc3[N+](=O)[O-])=NO2)o1` (stereo not given) was 0.9; that for `CCCCCCCC(=O)NC(Nc1ccccc1OC)C(Cl)(Cl)Cl` (stereo not given) was 0.9; that for `COc1ccc(C(C)=O)cc1CN1C(=O)NC2(CCCCC2C)C1=O` (stereo not given) was 1.
As to `COc1cc2c(cc1OC)C(C(=O)NCc1ccco1)C1c3ccccc3CCN1C2=O` (stereo not given), the activation fold was 1.2.
The value for `COc1cccc2sc(Nc3nc(C)c(C(C)=O)s3)nc12` was 2.4 (active).
Then `C/C(=N\NC(=O)Cc1ccc(Cl)cc1)c1ccccn1`, with 1.8; and `Cc1ccc(F)c(NC(=O)CCc2ccccc2)c1`, with 0.9.
The value for `CCCc1nc2scc(-c3ccc(C)cc3)c2c(=O)n1N` was 0.9; that for `Cc1cccc(NC(=O)CSC(N)=O)c1C` was 1.7; that for `CC(=O)c1sc(NC(=O)c2cccc3ccccc23)nc1C` was 1.
Turning to `Cc1cc(/C=C2/SC(=O)N(CC(=O)OC(C)C)C2=O)c(C)n1C`, the activation fold was 1.
Consider `O=P(O)(CP(=O)(c1ccccc1)c1ccccc1)c1ccccc1O`, for which the activation fold was 1.
Then `CCOc1ccc(Nc2nc(Cc3nnc(SCC(=O)c4ccc(C)cc4)o3)cs2)cc1`, with 0.7.
The value for `O=C(Nc1nnc(C2CC2)s1)c1ccccn1` was 2.3 (active); that for `CCOC(=O)c1nn(-c2cccc(C)c2)cc1C(=O)c1ccccc1` was 1.8; that for `COc1ccc2nc(N3CCCC(O)C3)c(C#N)cc2c1` (stereo not given) was 1.8.
The value for `O=C(NCc1ccco1)c1ccc(Cn2c(=O)c3sccc3n(Cc3ccc(F)cc3)c2=O)cc1` was 1.3; that for `C=CCNC(=S)NNc1ncnc2sc3c(c12)CC(C)(C)OC3` was 2.2 (active).
